Reference: the supplement of paper PMC11732987, “Enantioselective OTUD7B fragment discovery through chemoproteomics screening and high-throughput optimisation” (Communications Chemistry, 2025)

Columns and labels:
Assay in all cases: log2 ratio of Biotin-Ahx-Ub-VS probe labelling (fragment/DMSO); higher = less target engagement (more negative = stronger competition), active = hit call of the paper (q ≤ 0.05, log2 ratio ≤ -1)
Settings in all cases: compound concentration: 200 uM; treatment time: 3 h
[1] = target: USP34 (UniProt Q70CQ2)
Sequence of USP34 (Q70CQ2 whole entry, the tested form may be a part): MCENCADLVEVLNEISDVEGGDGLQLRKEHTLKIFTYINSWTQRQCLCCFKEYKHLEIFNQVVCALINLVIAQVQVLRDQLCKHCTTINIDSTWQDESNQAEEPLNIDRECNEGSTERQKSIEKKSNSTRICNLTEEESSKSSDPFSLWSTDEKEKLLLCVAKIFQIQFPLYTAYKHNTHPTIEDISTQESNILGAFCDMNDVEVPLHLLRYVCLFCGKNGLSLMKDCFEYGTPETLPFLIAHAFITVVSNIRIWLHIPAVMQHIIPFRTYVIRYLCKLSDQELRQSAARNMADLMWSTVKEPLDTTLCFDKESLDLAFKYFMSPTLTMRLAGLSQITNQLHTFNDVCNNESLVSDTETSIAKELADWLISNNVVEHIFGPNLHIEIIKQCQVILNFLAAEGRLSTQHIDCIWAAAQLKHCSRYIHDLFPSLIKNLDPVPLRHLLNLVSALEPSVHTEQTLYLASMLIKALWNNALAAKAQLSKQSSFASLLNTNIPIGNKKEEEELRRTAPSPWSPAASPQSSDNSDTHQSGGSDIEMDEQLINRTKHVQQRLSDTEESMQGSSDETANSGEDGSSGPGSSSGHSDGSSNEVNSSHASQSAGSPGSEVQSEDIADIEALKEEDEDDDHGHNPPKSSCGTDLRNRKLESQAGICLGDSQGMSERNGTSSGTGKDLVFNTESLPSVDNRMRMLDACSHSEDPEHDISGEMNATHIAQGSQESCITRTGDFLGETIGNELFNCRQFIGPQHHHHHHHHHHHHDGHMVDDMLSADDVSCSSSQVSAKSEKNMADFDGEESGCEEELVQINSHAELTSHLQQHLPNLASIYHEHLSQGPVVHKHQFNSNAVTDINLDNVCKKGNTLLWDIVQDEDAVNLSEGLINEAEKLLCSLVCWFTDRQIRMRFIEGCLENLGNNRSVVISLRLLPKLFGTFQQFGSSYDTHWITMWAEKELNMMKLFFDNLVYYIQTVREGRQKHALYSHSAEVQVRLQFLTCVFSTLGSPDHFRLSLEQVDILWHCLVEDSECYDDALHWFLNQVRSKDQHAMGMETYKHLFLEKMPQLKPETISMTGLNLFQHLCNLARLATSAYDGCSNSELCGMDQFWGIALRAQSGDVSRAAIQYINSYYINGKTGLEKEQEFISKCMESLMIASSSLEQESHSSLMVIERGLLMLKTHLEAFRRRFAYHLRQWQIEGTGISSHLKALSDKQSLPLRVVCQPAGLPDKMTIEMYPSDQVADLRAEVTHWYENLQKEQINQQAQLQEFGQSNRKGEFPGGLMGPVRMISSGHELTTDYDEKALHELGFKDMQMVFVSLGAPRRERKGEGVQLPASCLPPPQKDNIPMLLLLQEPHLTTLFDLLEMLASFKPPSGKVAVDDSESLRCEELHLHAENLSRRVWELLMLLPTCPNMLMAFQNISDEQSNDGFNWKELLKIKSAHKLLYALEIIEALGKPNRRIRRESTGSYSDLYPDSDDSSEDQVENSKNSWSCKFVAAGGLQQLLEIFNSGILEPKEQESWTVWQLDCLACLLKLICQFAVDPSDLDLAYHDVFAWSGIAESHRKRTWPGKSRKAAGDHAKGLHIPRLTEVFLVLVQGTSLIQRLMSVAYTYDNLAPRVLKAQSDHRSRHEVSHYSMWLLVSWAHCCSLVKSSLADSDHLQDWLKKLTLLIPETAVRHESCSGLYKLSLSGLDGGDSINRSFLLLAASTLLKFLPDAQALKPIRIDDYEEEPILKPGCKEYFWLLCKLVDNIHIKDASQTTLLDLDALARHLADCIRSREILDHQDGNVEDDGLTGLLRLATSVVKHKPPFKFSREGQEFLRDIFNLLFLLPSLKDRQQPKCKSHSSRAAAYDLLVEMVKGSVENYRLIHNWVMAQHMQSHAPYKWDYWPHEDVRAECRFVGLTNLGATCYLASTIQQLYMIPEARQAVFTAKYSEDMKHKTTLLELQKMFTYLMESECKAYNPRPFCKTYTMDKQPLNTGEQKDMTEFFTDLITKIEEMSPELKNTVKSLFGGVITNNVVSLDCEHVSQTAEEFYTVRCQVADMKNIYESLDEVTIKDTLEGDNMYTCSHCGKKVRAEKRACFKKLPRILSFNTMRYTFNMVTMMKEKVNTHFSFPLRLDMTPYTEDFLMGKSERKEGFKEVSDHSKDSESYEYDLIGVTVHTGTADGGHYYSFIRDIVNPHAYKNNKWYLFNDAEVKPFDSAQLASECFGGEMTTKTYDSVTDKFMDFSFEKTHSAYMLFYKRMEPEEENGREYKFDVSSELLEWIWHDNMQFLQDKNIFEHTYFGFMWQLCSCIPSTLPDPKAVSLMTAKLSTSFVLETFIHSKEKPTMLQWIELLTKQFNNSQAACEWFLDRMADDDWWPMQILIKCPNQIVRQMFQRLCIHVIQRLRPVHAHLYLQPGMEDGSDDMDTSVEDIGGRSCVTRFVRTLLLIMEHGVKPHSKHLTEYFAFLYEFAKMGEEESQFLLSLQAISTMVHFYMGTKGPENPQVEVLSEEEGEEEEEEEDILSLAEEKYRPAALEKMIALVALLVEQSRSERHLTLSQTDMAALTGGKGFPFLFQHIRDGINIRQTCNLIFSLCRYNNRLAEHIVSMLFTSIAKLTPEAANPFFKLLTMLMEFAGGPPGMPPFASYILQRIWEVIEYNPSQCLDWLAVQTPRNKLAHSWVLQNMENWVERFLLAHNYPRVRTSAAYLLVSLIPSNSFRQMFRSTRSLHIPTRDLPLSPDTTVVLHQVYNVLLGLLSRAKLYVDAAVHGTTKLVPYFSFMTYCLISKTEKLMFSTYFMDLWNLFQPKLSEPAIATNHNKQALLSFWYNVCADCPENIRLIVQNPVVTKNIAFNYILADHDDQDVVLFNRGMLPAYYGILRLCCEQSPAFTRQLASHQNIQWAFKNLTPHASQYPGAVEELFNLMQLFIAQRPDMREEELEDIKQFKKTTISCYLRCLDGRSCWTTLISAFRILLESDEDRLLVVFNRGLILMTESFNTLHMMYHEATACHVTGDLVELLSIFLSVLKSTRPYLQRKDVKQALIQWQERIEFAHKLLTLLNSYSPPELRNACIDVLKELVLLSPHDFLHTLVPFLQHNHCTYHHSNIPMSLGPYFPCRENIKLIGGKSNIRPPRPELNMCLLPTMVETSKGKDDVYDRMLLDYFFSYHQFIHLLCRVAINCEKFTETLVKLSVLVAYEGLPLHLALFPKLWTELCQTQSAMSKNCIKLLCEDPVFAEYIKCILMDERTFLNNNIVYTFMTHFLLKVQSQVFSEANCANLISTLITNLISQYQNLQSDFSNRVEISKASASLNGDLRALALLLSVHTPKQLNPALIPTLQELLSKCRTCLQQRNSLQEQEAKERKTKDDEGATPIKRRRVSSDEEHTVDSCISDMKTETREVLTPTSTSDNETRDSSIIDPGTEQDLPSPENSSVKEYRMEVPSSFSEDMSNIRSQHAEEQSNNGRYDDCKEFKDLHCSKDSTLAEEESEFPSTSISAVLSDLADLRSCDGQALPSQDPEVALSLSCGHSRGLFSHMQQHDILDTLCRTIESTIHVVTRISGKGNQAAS
In short: (§1)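 Average log2 ratios of fragment over vehicle were obtained by unpaired t-test from global-median-normalised Spectronaut label-free quantities. Proteins with ≥2 unique peptides were included. HEK293T lysate (495 µg per sample) was treated in triplicate with fragment at 200 µM or vehicle for 3 h, then with Biotin-Ahx-Ub-VS at 0.5 µM final for 1 h, and labelled DUBs were NeutrAvidin-enriched and run by diaPASEF LC-MS/MS.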

[2] = target: T1, USP36 (UniProt Q9P275)
T1 sequence (whole entry): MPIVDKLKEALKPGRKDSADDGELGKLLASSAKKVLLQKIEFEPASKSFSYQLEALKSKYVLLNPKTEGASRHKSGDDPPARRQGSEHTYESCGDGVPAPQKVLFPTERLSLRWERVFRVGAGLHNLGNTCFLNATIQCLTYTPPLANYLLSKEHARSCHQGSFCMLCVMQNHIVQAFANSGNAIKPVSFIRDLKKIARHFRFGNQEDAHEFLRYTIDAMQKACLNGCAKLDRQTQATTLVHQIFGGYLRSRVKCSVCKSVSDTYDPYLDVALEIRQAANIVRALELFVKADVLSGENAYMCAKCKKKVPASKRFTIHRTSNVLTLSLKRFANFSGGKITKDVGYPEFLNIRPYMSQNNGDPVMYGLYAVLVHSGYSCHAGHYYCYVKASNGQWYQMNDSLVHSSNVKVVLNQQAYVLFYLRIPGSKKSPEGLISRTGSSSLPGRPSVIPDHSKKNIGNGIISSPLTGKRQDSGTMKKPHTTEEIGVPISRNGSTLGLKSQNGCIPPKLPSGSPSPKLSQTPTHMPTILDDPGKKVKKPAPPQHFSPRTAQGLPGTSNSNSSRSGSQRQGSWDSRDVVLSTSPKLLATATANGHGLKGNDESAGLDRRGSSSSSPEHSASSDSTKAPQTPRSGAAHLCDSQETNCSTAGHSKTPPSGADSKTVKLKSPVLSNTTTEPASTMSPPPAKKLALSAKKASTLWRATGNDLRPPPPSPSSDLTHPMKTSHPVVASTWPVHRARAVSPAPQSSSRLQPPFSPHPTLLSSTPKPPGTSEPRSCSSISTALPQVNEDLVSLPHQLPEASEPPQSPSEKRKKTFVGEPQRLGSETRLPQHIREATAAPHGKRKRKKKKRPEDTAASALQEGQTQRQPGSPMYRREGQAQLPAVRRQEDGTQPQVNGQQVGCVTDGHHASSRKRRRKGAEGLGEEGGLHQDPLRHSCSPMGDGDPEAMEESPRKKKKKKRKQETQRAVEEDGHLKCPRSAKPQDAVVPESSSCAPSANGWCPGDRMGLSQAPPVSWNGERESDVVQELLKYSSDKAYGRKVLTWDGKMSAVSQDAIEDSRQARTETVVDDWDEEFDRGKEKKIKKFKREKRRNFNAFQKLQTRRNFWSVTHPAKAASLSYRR
In short: as §1

[3] = target: T2, USP38 (UniProt Q8NB14)
T2 sequence (whole entry): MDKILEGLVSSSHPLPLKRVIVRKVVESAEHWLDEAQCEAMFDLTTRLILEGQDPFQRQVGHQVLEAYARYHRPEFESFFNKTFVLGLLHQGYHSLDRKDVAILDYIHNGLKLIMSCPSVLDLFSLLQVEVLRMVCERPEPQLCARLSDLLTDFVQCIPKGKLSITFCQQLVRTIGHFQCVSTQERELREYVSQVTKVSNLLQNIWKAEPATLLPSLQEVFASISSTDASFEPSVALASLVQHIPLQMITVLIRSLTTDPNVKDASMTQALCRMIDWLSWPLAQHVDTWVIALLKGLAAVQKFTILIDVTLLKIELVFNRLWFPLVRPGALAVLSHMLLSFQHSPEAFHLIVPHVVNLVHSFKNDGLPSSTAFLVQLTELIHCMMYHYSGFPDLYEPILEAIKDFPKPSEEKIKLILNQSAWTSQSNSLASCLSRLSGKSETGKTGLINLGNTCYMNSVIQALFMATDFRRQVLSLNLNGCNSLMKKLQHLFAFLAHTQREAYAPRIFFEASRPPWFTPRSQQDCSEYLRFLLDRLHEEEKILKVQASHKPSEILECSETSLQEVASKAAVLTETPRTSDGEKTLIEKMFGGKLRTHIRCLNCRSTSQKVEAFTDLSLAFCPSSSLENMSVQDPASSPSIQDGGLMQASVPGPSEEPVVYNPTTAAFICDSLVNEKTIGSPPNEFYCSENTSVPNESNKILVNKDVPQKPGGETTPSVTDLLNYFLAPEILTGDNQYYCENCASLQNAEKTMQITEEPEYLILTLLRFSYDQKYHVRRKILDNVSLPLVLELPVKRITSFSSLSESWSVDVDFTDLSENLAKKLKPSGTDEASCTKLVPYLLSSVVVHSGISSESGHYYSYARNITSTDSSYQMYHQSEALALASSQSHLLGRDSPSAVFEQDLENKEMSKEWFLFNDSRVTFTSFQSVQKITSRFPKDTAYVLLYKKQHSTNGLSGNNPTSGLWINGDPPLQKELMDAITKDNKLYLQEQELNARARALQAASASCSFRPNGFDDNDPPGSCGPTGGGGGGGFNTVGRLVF
In short: as §1

[4] = target: T3, USP39 (UniProt Q53GS9)
T3 sequence (whole entry): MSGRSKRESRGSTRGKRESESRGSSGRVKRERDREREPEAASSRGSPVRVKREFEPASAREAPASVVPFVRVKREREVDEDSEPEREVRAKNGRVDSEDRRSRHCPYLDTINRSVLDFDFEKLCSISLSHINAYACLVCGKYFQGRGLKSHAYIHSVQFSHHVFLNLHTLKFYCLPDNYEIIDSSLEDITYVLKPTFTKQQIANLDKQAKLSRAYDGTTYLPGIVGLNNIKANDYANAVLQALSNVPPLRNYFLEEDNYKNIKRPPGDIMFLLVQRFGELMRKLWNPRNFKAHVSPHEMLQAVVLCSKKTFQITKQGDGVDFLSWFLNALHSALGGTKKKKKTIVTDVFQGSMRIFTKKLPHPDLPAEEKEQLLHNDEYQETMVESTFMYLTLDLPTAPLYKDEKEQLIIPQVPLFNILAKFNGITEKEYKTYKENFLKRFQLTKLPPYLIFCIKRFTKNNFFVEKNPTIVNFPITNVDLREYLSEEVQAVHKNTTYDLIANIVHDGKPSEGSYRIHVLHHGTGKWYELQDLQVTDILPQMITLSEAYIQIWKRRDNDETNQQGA
In short: as §1

[5] = target: T4, USP4 (UniProt Q13107)
T4 sequence (whole entry): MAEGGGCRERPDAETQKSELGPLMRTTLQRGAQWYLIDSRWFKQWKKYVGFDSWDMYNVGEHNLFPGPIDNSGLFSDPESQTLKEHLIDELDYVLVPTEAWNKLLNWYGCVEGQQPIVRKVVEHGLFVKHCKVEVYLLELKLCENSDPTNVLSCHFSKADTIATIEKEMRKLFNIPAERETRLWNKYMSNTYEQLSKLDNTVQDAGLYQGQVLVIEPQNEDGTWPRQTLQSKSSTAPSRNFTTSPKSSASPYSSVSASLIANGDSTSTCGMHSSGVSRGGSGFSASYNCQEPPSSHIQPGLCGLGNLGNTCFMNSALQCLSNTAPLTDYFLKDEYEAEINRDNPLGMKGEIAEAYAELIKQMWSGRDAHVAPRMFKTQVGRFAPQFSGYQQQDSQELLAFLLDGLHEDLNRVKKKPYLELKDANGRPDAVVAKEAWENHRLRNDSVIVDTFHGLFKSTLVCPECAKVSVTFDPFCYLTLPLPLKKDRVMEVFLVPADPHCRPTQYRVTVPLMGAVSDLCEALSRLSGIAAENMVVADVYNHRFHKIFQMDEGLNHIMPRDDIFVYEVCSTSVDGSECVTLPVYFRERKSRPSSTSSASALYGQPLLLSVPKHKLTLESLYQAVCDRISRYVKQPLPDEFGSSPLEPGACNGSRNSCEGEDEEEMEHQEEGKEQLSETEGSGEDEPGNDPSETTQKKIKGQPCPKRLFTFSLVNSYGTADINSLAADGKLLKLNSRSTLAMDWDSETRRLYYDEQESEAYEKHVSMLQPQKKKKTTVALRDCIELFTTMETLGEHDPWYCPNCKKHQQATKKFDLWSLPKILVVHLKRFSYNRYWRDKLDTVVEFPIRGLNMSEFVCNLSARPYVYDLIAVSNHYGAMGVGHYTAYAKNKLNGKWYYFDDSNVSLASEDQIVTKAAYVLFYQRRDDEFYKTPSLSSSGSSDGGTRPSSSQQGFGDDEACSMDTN
In short: as §1

Measured: log2 ratio of Biotin-Ahx-Ub-VS probe labelling

O=C(CN1CCN(C(=O)CCl)CC1)Nc1cccc(F)c1
inactive: [1] -0.112 | [2] 0.0501 | [3] -0.114 | [4] -0.288 | [5] -0.0247
